# ChEMBL document CHEMBL1157539, “Thousands of chemical starting points for antimalarial lead identification” (Nature, 2010)
# Test system: HepG2
# Assay: GSK_TCMDC: Percent inhibition of human HepG2 cell line. Test compounds present at 10uM.
# Type: functional
row,Compound,Inhibition
1,CC(C)c1ccc(NC(=O)Nc2ccc(CCNCCCc3ccccc3)cc2)cc1,22%
2,COc1ccc(C(=O)CC(=O)c2ccc(OC)cc2OC)c(OC)c1,1%
3,CC(C)(C)c1ccc(CNCCOc2ccc(Nc3nnc(-c4ccc(-c5ncc[nH]5)cc4)o3)c3ccccc23)cc1.O=C(O)C(F)(F)F,43%
4,CCCCCCCN1CC[C@@H](CCCc2ccnc3ccc(OCCCCN/C(N)=N/O)cc23)[C@@H](CC)C1.O=C(O)C(=O)O,27%
5,O=C(NC1CCC1)C1CCN(C(c2ccc(Cl)cc2)c2ccc(Cl)cc2)CC1,6%
6,COc1ccccc1-c1csc(C(=O)NC2CCCCN(Cc3ccc(C(C)(C)C)cc3)C2)c1.O=C(O)C(F)(F)F (stereo not given),13%
7,O=C(NC1CCCCN(Cc2ccc3c(c2)OCCO3)C1)c1cc(-c2ccccc2F)cs1.O=C(O)C(F)(F)F (stereo not given),8%
8,CCCCCCn1c(Sc2ccc(C#N)c([N+](=O)[O-])c2)nnc1-c1cccc(Cl)c1,17%
9,CCN(CC)CCN(Cc1ccc(-c2ccc(C(F)(F)F)cc2)cc1)C(=O)c1ccc(-c2ccc(NC(=O)OC)cc2C)cc1,66%
10,CCCc1cc(Cc2cnc(N)nc2N)ccc1OCCCCCC(=O)O.Cl,3%
11,COc1ccccc1C1CCN(C2CCC(NC(=O)c3cc4ccccc4[nH]3)CC2)CC1 (stereo not given),49%
12,CCOc1cc2c(cc1OCC)C(c1cc(OC)c(O)cc1Cl)NCC2 (stereo not given),15%
13,CC(Oc1cccc(Cl)c1)C(=O)N1CCc2ccccc21 (stereo not given),4%
14,COc1ccccc1C1CCN(C2CCC(NC(=O)/C=C/c3ccc(OC(F)(F)F)cc3)CC2)CC1 (stereo not given),65%
15,Fc1ccc(-c2cc3ncnc(N4CCN(CCN5CCCC5)CC4)c3s2)cc1,25%
16,Cc1ccccc1C1CCN(C2CCC(NC(=O)/C=C/c3c(F)ccc(F)c3F)CC2)CC1 (stereo not given),37%
17,COc1ccc2nccc([C@@H](O)CN3CCC(NCc4cc5c(Cl)cc(Cl)cc5[nH]4)CC3)c2c1.O=C(O)C(=O)O,93%
18,COc1cc2nc(NCCCN3CCCCC3)nc(NCc3ccccc3)c2cc1OC,12%
19,Cc1onc(-c2ccccc2)c1C(=O)Nc1nc(-c2ccccn2)nc2ccsc12,23%
20,O=C(C=Cc1ccc(Cl)c(Cl)c1)NCCCCCN1CCC(CCCNC(=O)/C=C/c2ccccc2)CC1,50%

row,Compound,Inhibition
1,Cc1cccc(CNc2nc(C)cc(NCCC(=O)Nc3ccccc3)n2)c1.O=C(O)C(F)(F)F,15%
2,Cc1cc(N[C@@H](Cc2ccccc2)C(=O)NCCc2ccccc2)nc(NCC2CCCCC2)n1.O=C(O)C(F)(F)F,24%
3,COCCNCc1ncsc1-c1ccc2c(Nc3cc(O)c(Cl)cc3F)ccnc2c1,0%
4,CS(=O)(=O)c1ccc(CNCc2ccc(-c3cccc(-c4nc5cc(F)ccc5[nH]4)c3)cc2)cc1.O=C(O)C(F)(F)F,33%
5,CN(C)C(=S)N/N=C1/C(=O)Nc2ccc(OC(F)(F)F)cc21,36%
6,CC1C(c2cccc(Cl)c2)OCC(C)(C)N1C(=O)CCN1CCCCC1.Cl (stereo not given),2%
7,O=C(Nc1cccc(-c2ccc(-c3nc4cc(F)ccc4[nH]3)cc2)c1)c1cccnc1,27%
8,COc1cccc(C(=O)Nc2ccc(Nc3nc(C)cc(N4CCCCC4)n3)cc2)c1OC,47%
9,Br.CC1(C)N=C(N)N=C(N)N1OCCc1ccc2ccccc2c1,65%
10,COCCn1ccc2c3c(N)nc(N)nc3ccc21,43%
11,Cn1nc(-c2ccc(NC(=O)Nc3cc(C(F)(F)F)ccc3F)c(F)c2)c2cnc(NCCCn3ccnc3)nc21.O=C(O)C(F)(F)F,45%
12,Clc1ncnc2scc(-c3ccc(Br)cc3)c12,0%
13,COc1cc(NC(=O)C(c2ccc(Cl)cc2)C(C)C)cc(OC)c1 (stereo not given),5%
14,Cl.N#Cc1ccc(C2CCN(CC[C@H](N)Cc3ccc(Cl)s3)CC2)cc1,31%
15,CC1(C)N=C(N)N=C(N)N1c1cc(Cl)c(Cl)cc1Cl.Cl,11%
16,Cc1ccc(NC(=O)c2cccc(CN3CCCN(CC4CCCCC4)CC3)c2)cc1F.O=C(O)C(F)(F)F,22%
17,COc1cc(C(=O)N2COCC(CCCN3CCC(N4CCCC4)CC3)(c3ccc(Cl)c(Cl)c3)C2)cc(OC)c1OC (stereo not given),5%
18,CC(=O)Nc1cccc(C(=O)Nc2cccc(-c3ccc(-c4nc5cc(F)ccc5[nH]4)cc3)c2)c1,60%
19,Cl.O=c1cc(NCCCNCc2scc3c(Cl)cc(C(F)(F)F)nc23)[nH]c2ccccc12,9%
20,O=C(C=Cc1cn(-c2ccccc2)nc1-c1cccs1)N1CCN(c2ccncc2)CC1,31%
